Test results: ChEMBL document CHEMBL3988442, “University of Dundee, Small-Polar-MMV Screening Library” (2021)

Experiments:
[1] = target: T1, Aspartate--tRNA(Asp/Asn) ligase (Mycobacterium tuberculosis (strain ATCC 25618 / H37Rv)) (UniProt P9WFW3); test: Assay for Asp RNA synthetase-1 from Mycobacterium tuberculosis; assay type: functional; set-up: scale not given: direction of the effect not stated beside the values; conditions: 30 µM; note: in the data most compounds retested in dose-response had high values
T1 sequence (whole entry): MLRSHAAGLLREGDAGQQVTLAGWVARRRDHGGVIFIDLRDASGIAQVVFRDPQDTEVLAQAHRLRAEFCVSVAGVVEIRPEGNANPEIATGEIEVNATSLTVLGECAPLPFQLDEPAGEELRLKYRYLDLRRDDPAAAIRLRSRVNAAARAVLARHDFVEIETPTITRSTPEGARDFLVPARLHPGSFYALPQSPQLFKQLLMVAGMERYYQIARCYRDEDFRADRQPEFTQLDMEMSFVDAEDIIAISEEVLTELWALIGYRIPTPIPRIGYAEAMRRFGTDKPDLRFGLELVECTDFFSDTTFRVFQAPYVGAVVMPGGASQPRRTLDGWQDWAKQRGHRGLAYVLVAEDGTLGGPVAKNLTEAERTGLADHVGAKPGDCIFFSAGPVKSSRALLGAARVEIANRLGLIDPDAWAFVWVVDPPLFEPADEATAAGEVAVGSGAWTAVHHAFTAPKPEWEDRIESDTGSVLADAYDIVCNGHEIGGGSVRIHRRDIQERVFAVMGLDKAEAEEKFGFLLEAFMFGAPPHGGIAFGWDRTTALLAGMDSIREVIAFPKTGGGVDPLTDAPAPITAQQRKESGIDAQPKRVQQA

[2] = target: Shiga toxin 2 (Escherichia coli O157:H7) (UniProt P09385+P09386); test: E. coli 0.157:H7 Shiga Toxin SOP - stx2 screening assay; assay type: functional; set-up: scale not given: direction of the effect not stated beside the values; conditions: 30 µM

Compound | Percent Effect [1] [%] | Percent Effect [2] [%]
Cc1cnn(CC2CCCN2C(=O)CCc2nc3ccccc3[nH]2)c1 (centres undefined) | -0.857 | -31.6
COCCn1ccc(NC(=O)Nc2cccnc2)n1 | -2.04 | -43.4
N#Cc1ccc(F)c(CN2CCCC2Cn2cccn2)c1 (centres undefined) | 0.262 | 1.36
CN(CCCNc1cc(N2CCCC2CO)ncn1)S(C)(=O)=O (centres undefined) | 7.01 | -30
Cc1nnc(C(C)N2CCN(Cc3ccc(C#N)cc3)CC2)o1 (centres undefined) | -2.07 | 20
CC(NC(=O)NCCCNS(C)(=O)=O)c1ccncc1 (centres undefined) | -3.27 | -2.62
COc1cccc(CCC2CCCN(C(=O)c3n[nH]c4c3CCC4)C2)c1 (centres undefined) | 2.06 | -1.83
OC(CN1CCN(Cc2nnc(C3CC3)o2)CC1)c1ccccc1 (centres undefined) | -1.28 | 6.16
Cc1cc(C(=O)N2C[C@@H](C(=O)O)[C@H](c3ccccc3C)C2)c(C)o1 | 6.11 | -22
O=C(c1cscn1)N1CCC2(CCN(Cc3cccs3)CC2)C1 | -4.17 | -7.4
O=C1CC(c2ccncc2)C2(CCN(CCO)CC2)N1 (centres undefined) | -1.48 | -4.07
Clc1ccccc1C1(c2ccnc(-c3ncccn3)n2)CCNCC1 | 8.32 | -34.1
COc1cccc2c1OCC(CNC(=O)CCCN1CCOCC1)C2 (centres undefined) | 4.84 | 5.01
CN1CCc2onc(CNc3ncccn3)c2C1 | 6.7 | -1.52
c1cnn(CC2CCCCN2Cc2cn3ccsc3n2)c1 (centres undefined) | 1.03 | -12.1
Cc1cnccc1N1CCCN(C(=O)CCCc2cn[nH]c2)CC1 | -0.632 | -13.3
CCOC(=O)[C@]12CCCN(Cc3nccs3)C[C@H]1CN(CCN(C)C)C2 | 6.19 | -7.56
Cc1noc(C)c1C(=O)N1CC[C@H]2C[C@@H](c3ccncn3)O[C@@H]2C1 | 2.79 | 3.86
Cn1cccc1CNC(=O)N(CCO)C1CCCc2ccccc21 (centres undefined) | -1.95 | -4.96
CCOCC1CN(Cc2cnn(C)c2)Cc2nn(C)cc21 (centres undefined) | -3.19 | -11.8
Cc1cc(C(=O)N2CCCCC2c2nc(C)cs2)[nH]n1 (centres undefined) | -5.22 | -15.7
O=C(CN1CCOC(Cn2cccn2)C1)Nc1nncs1 (centres undefined) | -1.58 | -15.4
Cn1ncc2c1C(COCC1CC1)CN(Cc1ccc(F)cc1)C2 (centres undefined) | -2.09 | -5.43
Cc1cc(C)cc(N(C)S(=O)(=O)c2cc(C(=O)O)cs2)c1 | 2.79 | -3.14
Cc1cccc(-c2ccc(C(=O)NCC3CCOC3)c(=O)[nH]2)c1 (centres undefined) | 7.65 | 15.2
CC(C)n1c(=O)nc2n1C(=O)N(c1ccc(F)cc1)C2 | 2.49 | 2.99
COc1ccnc(N2CCN(C(=O)NCc3ccc(C)s3)CC2)n1 | -2.05 | 31.8
